Experimental data as given in PubChem BioAssay.
“And” between values parts separate entries of the source, which are not always exact repeats. Identical values can stand only once.

assay: viability loss with induced miR-34 in A549 – imaging, A549 dox-inducible miR-34, nuclei and caspase counts, primary screen (AID 1347080); conditions: A549 miR-34 inducible, Hoechst nuclei count, 48 h; measured here: total cells with miR-34 induction; stronger effect = lower value; further: test concentration not given here

Row | Structure (SMILES) | cell count
1 | COc1ccc([C@@H]2CC(=O)c3c(O)cc(O[C@@H]4O[C@H](CO[C@@H]5O[C@@H](C)[C@H](O)[C@@H](O)[C@H]5O)[C@@H](O)[C@H](O)[C@H]4O)cc3O2)cc1O | 8600
2 | COc1cccc(OC)c1OCCNCC1COc2ccccc2O1 (configuration not stated) | 8030 and 7680
3 | C[C@H]1O[C@@H](O[C@H]2[C@@H](O)C[C@H](O[C@H]3[C@@H](O)C[C@H](O[C@H]4CC[C@@]5(C)[C@H](CC[C@@H]6[C@@H]5C[C@@H](O)[C@]5(C)[C@@H](C7=CC(=O)OC7)CC[C@]65O)C4)O[C@@H]3C)O[C@@H]2C)C[C@H](O)[C@@H]1O | 512
4 | CCC[C@@H]1C[C@@H](C(=O)N[C@@H]([C@H]2O[C@H](SC)[C@H](O)[C@@H](O)[C@H]2O)[C@@H](C)O)N(C)C1 | 8810
5 | O=C(O)C1=CCNCC1 | 9950 and 8720
6 | COc1cc2c(c(OC)c1OC)-c1ccc(OC)c(=O)cc1C(NC(C)=O)CC2 (configuration not stated) | 1510
7 | O=C(O)c1c2ccccc2cc2ccccc12 | 9100
8 | CCCn1c(=O)c2[nH]c(C3CCCC3)nc2n(CCC)c1=O | 7850 and 7600
9 | CN[C@H](CC(C)C)C(=O)N[C@H]1C(=O)N[C@@H](CC(N)=O)C(=O)N[C@H]2C(=O)N[C@H]3C(=O)N[C@H](C(=O)N[C@H](C(=O)O)c4cc(O)cc(O)c4-c4cc3ccc4O)[C@H](O)c3ccc(c(Cl)c3)Oc3cc2cc(c3O[C@@H]2O[C@H](CO)[C@@H](O)[C@H](O)[C@H]2O[C@H]2C[C@](C)(N)[C@H](O)[C@H](C)O2)Oc2ccc(cc2Cl)[C@H]1O | 9810
10 | C=C(C)[C@@H]1CC[C@]2(C(=O)O)CC[C@]3(C)[C@H](CC[C@@H]4[C@@]5(C)CC[C@H](O)C(C)(C)[C@@H]5CC[C@]43C)[C@@H]12 | 5780 and 2010
11 | C[C@@H]1[C@H](O)[C@@H](C)/C=C/C=C/C=C/C=C/C=C/C=C/C=C/[C@H](O[C@@H]2O[C@H](C)[C@@H](O)[C@H](N)[C@@H]2O)C[C@@H]2O[C@](O)(C[C@@H](O)C[C@@H](O)[C@H](O)CC[C@@H](O)C[C@@H](O)CC(=O)O[C@H]1C)C[C@H](O)[C@H]2C(=O)O | 7670
12 | C=C1C(=O)O[C@H]2[C@H]1CC/C(C)=C/CC[C@@]1(C)O[C@@H]21 | 8550
13 | O=C(O)C1=CCCNC1 | 8890 and 8940
14 | O=C(O)Cc1nn(Cc2ccc(Br)cc2F)c(=O)c2ccccc12 | 8710
15 | COc1cc(NS(C)(=O)=O)ccc1Nc1c2ccccc2nc2ccccc12 | 867
16 | C[C@H](CCC(=O)O)[C@H]1CC[C@H]2[C@@H]3[C@H](O)C[C@@H]4C[C@H](O)CC[C@]4(C)[C@H]3CC[C@]12C | 9290
17 | CCC(=O)NCC[C@@H]1CCc2ccc3c(c21)CCO3 | 11800
18 | CCC[C@@H]1C[C@@H](C(=O)N[C@@H]([C@H]2O[C@H](SC)[C@H](O)[C@@H](O)[C@H]2O)[C@H](C)Cl)N(C)C1 | 9830 and 9930
19 | O=C(/C=C/c1ccc(O)c(O)c1)O[C@H](Cc1ccc(O)c(O)c1)C(=O)O | 5220 and 9720
20 | O=C(O)c1cc(=O)c2ccc(Cl)cc2[nH]1 | 8410
21 | CC[C@@]1(O)C[C@H](O[C@H]2C[C@H](N(C)C)[C@H](O[C@H]3C[C@H](O)[C@H](O[C@H]4CCC(=O)[C@H](C)O4)[C@H](C)O3)[C@H](C)O2)c2c(cc3c(c2O)C(=O)c2c(O)cccc2C3=O)[C@H]1C(=O)OC | 1190
22 | CC(=O)[C@H]1CC[C@H]2[C@@H]3CCC4=CC(=O)CC[C@]4(C)[C@H]3CC[C@]12C | 8120 and 7150 and 6560
23 | N=c1ccn2c(n1)O[C@H]1[C@H](O)[C@@H](CO)O[C@H]12 | 3040
24 | O=C(O)c1cc(=O)c2ccccc2[nH]1 | 10600 and 8100
25 | CC(C)C[C@H]1C(=O)N2CCC[C@H]2[C@]2(O)O[C@](NC(=O)[C@@H]3C=C4c5cccc6[nH]c(Br)c(c56)C[C@H]4N(C)C3)(C(C)C)C(=O)N12 | 5460 and 4760
26 | C[C@H]1C[C@H]2[C@@H]3CCC4=CC(=O)C=C[C@]4(C)[C@@]3(F)[C@@H](O)C[C@]2(C)[C@@]1(O)C(=O)CO | 6320

same assay, conditions: A549 miR-34 inducible, Hoechst nuclei count, 48 h; measured here: total cells without miR-34 induction

Row | Structure (SMILES) | cell count
27 | COc1ccc([C@@H]2CC(=O)c3c(O)cc(O[C@@H]4O[C@H](CO[C@@H]5O[C@@H](C)[C@H](O)[C@@H](O)[C@H]5O)[C@@H](O)[C@H](O)[C@H]4O)cc3O2)cc1O | 10100
28 | COc1cccc(OC)c1OCCNCC1COc2ccccc2O1 (configuration not stated) | 8310 and 8340
29 | C[C@H]1O[C@@H](O[C@H]2[C@@H](O)C[C@H](O[C@H]3[C@@H](O)C[C@H](O[C@H]4CC[C@@]5(C)[C@H](CC[C@@H]6[C@@H]5C[C@@H](O)[C@]5(C)[C@@H](C7=CC(=O)OC7)CC[C@]65O)C4)O[C@@H]3C)O[C@@H]2C)C[C@H](O)[C@@H]1O | 523
30 | CCC[C@@H]1C[C@@H](C(=O)N[C@@H]([C@H]2O[C@H](SC)[C@H](O)[C@@H](O)[C@H]2O)[C@@H](C)O)N(C)C1 | 10500
31 | O=C(O)C1=CCNCC1 | 9930 and 8960
32 | COc1cc2c(c(OC)c1OC)-c1ccc(OC)c(=O)cc1C(NC(C)=O)CC2 (configuration not stated) | 1550
33 | O=C(O)c1c2ccccc2cc2ccccc12 | 9890
34 | CCCn1c(=O)c2[nH]c(C3CCCC3)nc2n(CCC)c1=O | 7700 and 8070
35 | CN[C@H](CC(C)C)C(=O)N[C@H]1C(=O)N[C@@H](CC(N)=O)C(=O)N[C@H]2C(=O)N[C@H]3C(=O)N[C@H](C(=O)N[C@H](C(=O)O)c4cc(O)cc(O)c4-c4cc3ccc4O)[C@H](O)c3ccc(c(Cl)c3)Oc3cc2cc(c3O[C@@H]2O[C@H](CO)[C@@H](O)[C@H](O)[C@H]2O[C@H]2C[C@](C)(N)[C@H](O)[C@H](C)O2)Oc2ccc(cc2Cl)[C@H]1O | 10400
36 | C=C(C)[C@@H]1CC[C@]2(C(=O)O)CC[C@]3(C)[C@H](CC[C@@H]4[C@@]5(C)CC[C@H](O)C(C)(C)[C@@H]5CC[C@]43C)[C@@H]12 | 7300 and 1790
37 | C[C@@H]1[C@H](O)[C@@H](C)/C=C/C=C/C=C/C=C/C=C/C=C/C=C/[C@H](O[C@@H]2O[C@H](C)[C@@H](O)[C@H](N)[C@@H]2O)C[C@@H]2O[C@](O)(C[C@@H](O)C[C@@H](O)[C@H](O)CC[C@@H](O)C[C@@H](O)CC(=O)O[C@H]1C)C[C@H](O)[C@H]2C(=O)O | 8570
38 | C=C1C(=O)O[C@H]2[C@H]1CC/C(C)=C/CC[C@@]1(C)O[C@@H]21 | 8630
39 | O=C(O)C1=CCCNC1 | 8980 and 9310
40 | O=C(O)Cc1nn(Cc2ccc(Br)cc2F)c(=O)c2ccccc12 | 8960
41 | COc1cc(NS(C)(=O)=O)ccc1Nc1c2ccccc2nc2ccccc12 | 1020
42 | C[C@H](CCC(=O)O)[C@H]1CC[C@H]2[C@@H]3[C@H](O)C[C@@H]4C[C@H](O)CC[C@]4(C)[C@H]3CC[C@]12C | 10100
43 | CCC(=O)NCC[C@@H]1CCc2ccc3c(c21)CCO3 | 13400
44 | CCC[C@@H]1C[C@@H](C(=O)N[C@@H]([C@H]2O[C@H](SC)[C@H](O)[C@@H](O)[C@H]2O)[C@H](C)Cl)N(C)C1 | 10600 and 10900
45 | O=C(/C=C/c1ccc(O)c(O)c1)O[C@H](Cc1ccc(O)c(O)c1)C(=O)O | 5780 and 9920
46 | O=C(O)c1cc(=O)c2ccc(Cl)cc2[nH]1 | 8710
47 | CC[C@@]1(O)C[C@H](O[C@H]2C[C@H](N(C)C)[C@H](O[C@H]3C[C@H](O)[C@H](O[C@H]4CCC(=O)[C@H](C)O4)[C@H](C)O3)[C@H](C)O2)c2c(cc3c(c2O)C(=O)c2c(O)cccc2C3=O)[C@H]1C(=O)OC | 612
48 | CC(=O)[C@H]1CC[C@H]2[C@@H]3CCC4=CC(=O)CC[C@]4(C)[C@H]3CC[C@]12C | 7520 and 8800 and 7700
49 | N=c1ccn2c(n1)O[C@H]1[C@H](O)[C@@H](CO)O[C@H]12 | 2660
50 | O=C(O)c1cc(=O)c2ccccc2[nH]1 | 9680 and 8420
51 | CC(C)C[C@H]1C(=O)N2CCC[C@H]2[C@]2(O)O[C@](NC(=O)[C@@H]3C=C4c5cccc6[nH]c(Br)c(c56)C[C@H]4N(C)C3)(C(C)C)C(=O)N12 | 4010 and 4360
52 | C[C@H]1C[C@H]2[C@@H]3CCC4=CC(=O)C=C[C@]4(C)[C@@]3(F)[C@@H](O)C[C@]2(C)[C@@]1(O)C(=O)CO | 7770
